# Results as given in PubChem BioAssay (NCATS).
# Records with an inconclusive call do not appear. Activity calls are given as the source filed them. Unless noted, calls come from the whole dose curve; as a rule, active = well fitted curve in the direction sought with a large enough effect; inconclusive = small, poorly fitted or top-dose-only effect, or another doubt; inactive = no such curve, though single readings can be large; an effect the other way counts as inactive or inconclusive.
# Legend:
# [1] = target: Cytochrome P450 3A4 (Homo sapiens) (UniProt P08684); experiment: qHTS Assay for Inhibitors and Substrates of Cytochrome P450 3A4 (AID 884); note: nearly all actives have a fitted effect of over 50% in size; note: potency is the fitted concentration of half-maximal effect
# Sequence of Cytochrome P450 3A4 (Homo sapiens) (P08684 whole entry, looked up): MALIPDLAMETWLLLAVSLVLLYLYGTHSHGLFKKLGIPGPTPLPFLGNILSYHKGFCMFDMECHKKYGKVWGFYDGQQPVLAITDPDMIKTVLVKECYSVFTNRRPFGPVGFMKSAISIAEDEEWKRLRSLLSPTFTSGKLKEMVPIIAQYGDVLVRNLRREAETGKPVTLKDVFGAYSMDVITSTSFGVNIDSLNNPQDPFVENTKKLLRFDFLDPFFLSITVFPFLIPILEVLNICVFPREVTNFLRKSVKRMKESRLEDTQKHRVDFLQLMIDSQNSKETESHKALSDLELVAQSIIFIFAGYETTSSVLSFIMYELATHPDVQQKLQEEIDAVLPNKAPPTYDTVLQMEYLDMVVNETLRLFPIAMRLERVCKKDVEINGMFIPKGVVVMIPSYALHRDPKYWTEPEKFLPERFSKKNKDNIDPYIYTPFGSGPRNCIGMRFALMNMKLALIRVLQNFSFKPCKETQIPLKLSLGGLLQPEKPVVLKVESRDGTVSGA
# In short: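 Luminescent readout of luciferin produced by CYP3A4 (20 nM) dealkylation of Luciferin-PPXE, 25 uM (its KM). NADPH-driven reaction ran 60 min at RT after 10 min compound preincubation; data scaled to 57 uM ketoconazole as 100% inhibition.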
# [2] = target: Cytochrome P450 3A4 (Homo sapiens) (UniProt P08684); experiment: qHTS Assay for Activators of Cytochrome P450 3A4 (AID 885); note: nearly all actives have a fitted effect of over 65% in size
# In short: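 Activators are scored by enhanced luminescence from CYP3A4 conversion of luciferin-PPXE (25uM, equal to KM) to luciferin, after 60 min at RT with an NADPH-regenerating system.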
# [3] = Confirmation and Secondary Assay for Modulators of Hemoglobin Beta Chain Splicing at IVS2 654 locus (AID 910);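 note: HeLa cells stably carrying EGFP split by mutant beta-globin IVS2-654 intron; % of control where 0% means no effect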
# In short: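 HeLa cells stably expressing EGFP interrupted by β-globin IVS2-654 intron, seeded overnight in Opti-MEM/2% FCS, then treated 2 days at 37 °C. Restored splicing read as total peak GFP intensity per well by laser scanning cytometry (488 nm excitation, 500–520 nm emission); 500 nM antisense PNA as control.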
# [4] = Confirmation and Secondary Assay for Modulators of Hemoglobin Beta Chain Splicing at IVS2 705 locus (AID 930);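 note: HeLa cells stably expressing the EGFP-705 splicing reporter; GFP fluorescence per well restored by corrected splicing of the IVS2-705 intron in EGFP; % of control where 0% means no effect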
# In short: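 Assay measures total GFP intensity per well in HeLa EGFP-705 cells after 2 days with compound; mis-splicing normally truncates EGFP, so fluorescence indicates corrected splicing.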
# [5] = qHTS Assay for Lipid Storage Modulators (AID 1519; calls by dose curve); conditions: Drosophila S3 cells, BODIPY lipid droplet/cell ratio, laser cytometry, cells loaded with oleic acid; for activity change, negative = inhibition: at 57.5 µM (top of the series)
# In short: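 Cells seeded at 5,000 per well were treated with compounds over a concentration series and loaded with oleic acid (400 uM, as added). Lipid droplet fluorescence (488 nm excitation, 500-530 nm channel) was read by laser-scanning cytometry and normalized to 20 uM Triacsin C.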
# [6] = target: Ubiquitin carboxyl-terminal hydrolase 1 (Homo sapiens) (UniProt O94782); experiment: Inhibitors of USP1/UAF1: Pilot qHTS (AID 504865);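 note: rhodamine fluorescence freed from ubiquitin-rhodamine substrate followed over time; top concentration of the series differs between compounds; % is set by controls: 0 for no effect and ±100 for the full control effect; nearly all actives have a fitted effect of over 35% in size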
# Sequence of Ubiquitin carboxyl-terminal hydrolase 1 (Homo sapiens) (O94782 whole entry, looked up): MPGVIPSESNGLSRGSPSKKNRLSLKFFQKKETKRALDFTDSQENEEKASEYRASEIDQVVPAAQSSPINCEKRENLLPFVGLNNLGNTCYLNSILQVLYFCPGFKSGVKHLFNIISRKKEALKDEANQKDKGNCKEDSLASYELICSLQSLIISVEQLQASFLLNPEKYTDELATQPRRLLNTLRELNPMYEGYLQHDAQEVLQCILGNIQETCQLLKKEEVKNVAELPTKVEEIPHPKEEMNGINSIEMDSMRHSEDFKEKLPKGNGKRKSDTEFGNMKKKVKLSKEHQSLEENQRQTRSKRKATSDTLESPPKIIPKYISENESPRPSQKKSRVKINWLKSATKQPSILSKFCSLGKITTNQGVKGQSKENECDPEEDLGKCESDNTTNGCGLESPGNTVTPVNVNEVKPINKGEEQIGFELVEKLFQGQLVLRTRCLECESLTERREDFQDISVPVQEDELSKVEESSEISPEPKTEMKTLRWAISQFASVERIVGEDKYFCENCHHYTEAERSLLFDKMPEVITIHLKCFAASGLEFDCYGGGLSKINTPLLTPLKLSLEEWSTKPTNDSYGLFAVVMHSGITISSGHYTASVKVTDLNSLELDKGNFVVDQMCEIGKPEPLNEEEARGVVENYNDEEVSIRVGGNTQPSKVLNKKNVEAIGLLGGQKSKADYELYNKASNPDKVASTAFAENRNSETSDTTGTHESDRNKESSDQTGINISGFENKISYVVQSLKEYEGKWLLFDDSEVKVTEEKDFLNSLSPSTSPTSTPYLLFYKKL
# In short: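 Deubiquitinase activity followed as kinetic rhodamine fluorescence release from 150 nM Ub-Rho. 1 nM USP1/UAF1 with compound, after 15 min room-temperature preincubation, in HEPES pH 7.8 buffer containing TCEP, EDTA, BSA and Tween-20.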
# [7] = target: Estrogen receptor (Homo sapiens) (UniProt P03372); experiment: qHTS assay for small molecule antagonists of estrogen receptor alpha signaling (AID 588513; active = well fitted curve in the direction sought with a large enough effect in the signal ratio, with a control signal flat, not every such curve was filed as active; the % refers to the signal ratio; note: % is set by controls: 0 for no effect and ±100 for the full control effect)
# Sequence of Estrogen receptor (Homo sapiens) (P03372 whole entry, looked up): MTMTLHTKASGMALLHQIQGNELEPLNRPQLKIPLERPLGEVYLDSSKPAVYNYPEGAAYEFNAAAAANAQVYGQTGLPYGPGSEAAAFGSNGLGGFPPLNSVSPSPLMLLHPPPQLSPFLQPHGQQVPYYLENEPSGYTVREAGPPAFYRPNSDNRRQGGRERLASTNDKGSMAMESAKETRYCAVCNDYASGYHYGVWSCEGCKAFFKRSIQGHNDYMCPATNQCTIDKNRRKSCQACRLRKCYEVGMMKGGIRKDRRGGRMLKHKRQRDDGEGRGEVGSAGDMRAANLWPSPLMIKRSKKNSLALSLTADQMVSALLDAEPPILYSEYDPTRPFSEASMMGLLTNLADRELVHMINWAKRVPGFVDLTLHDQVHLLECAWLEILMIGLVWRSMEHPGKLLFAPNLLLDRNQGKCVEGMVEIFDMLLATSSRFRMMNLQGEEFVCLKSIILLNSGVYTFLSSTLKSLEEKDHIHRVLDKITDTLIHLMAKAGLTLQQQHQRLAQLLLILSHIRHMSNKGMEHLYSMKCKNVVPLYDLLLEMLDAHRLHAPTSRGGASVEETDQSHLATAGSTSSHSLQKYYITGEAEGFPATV
# In short: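 Antagonist mode: inhibition of 0.5 nM 17-beta-estradiol-driven beta-lactamase reporter in HEK 293 ER-alpha-UAS-bla cells, 18 h at 37C, CCF4 readout after 2 h at RT. Normalised to estradiol and DMSO; titration fitted to Hill.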
# [8] = target: Estrogen receptor (Homo sapiens) (UniProt P03372); experiment: qHTS assay for small molecule agonists of estrogen receptor alpha signaling (AID 588514; calls by dose curve;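 note: 0% = vehicle only and 100% = reference agonist; nearly all actives have a fitted effect of over 70% in size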)
# In short: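 Efficacy is expressed against 20 nM 17-beta-estradiol (100%) and DMSO basal (0%); EC50 from Hill equation. Assay: beta-lactamase reporter in ER-alpha-UAS-bla HEK 293 cells, 18 h compound incubation, CCF4 detection.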
# [9] = target: Glucocorticoid receptor (Homo sapiens) (UniProt P04150); experiment: qHTS assay for small molecule agonists of glucocorticoid receptor signaling (AID 588532; active = well fitted curve in the direction sought with a large enough effect in the signal ratio, with a control signal flat; the % refers to the signal ratio;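 note: 100% = dexamethasone at 0.1 µM and 0% = DMSO only wells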); conditions: HeLa MMTV-bla, beta-lactamase ratio, agonist, 18 h; stronger effect = higher value; percent of dexamethasone control, DMSO zero
# Sequence of Glucocorticoid receptor (Homo sapiens) (P04150 whole entry, looked up): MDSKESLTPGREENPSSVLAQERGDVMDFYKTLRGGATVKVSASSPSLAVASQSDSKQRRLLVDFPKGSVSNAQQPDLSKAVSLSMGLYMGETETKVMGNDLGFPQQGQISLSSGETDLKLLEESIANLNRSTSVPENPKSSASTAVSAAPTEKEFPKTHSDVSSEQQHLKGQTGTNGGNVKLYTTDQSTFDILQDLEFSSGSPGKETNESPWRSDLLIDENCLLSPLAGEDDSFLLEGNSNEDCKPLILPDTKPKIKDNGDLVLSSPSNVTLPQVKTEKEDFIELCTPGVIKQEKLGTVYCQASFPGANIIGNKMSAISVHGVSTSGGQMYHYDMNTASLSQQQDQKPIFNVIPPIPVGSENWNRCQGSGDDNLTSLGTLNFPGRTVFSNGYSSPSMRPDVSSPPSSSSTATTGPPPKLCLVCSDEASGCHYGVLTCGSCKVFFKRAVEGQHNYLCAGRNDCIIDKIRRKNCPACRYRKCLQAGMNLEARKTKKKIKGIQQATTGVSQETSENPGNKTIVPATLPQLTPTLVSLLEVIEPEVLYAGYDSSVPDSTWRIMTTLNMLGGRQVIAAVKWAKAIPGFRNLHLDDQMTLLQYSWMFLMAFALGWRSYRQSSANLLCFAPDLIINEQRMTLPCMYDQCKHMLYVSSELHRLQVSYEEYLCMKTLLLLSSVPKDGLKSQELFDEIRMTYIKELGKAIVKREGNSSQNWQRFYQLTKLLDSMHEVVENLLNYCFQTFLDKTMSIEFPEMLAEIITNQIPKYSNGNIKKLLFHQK
# In short: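 HeLa GRE-bla reporter cells; 18 h compound exposure at 37 C; 2 h CCF4 loading at room temperature; fluorescence at 460 and 530 nm; EC50 by Hill equation.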
# [10] = target: Glucocorticoid receptor (Homo sapiens) (UniProt P04150); experiment: qHTS assay for small molecule antagonists of glucocorticoid receptor signaling (AID 588533; active = well fitted inhibition curve with a large enough effect in the signal ratio, with a control signal flat, not every such curve was filed as active; the % refers to the signal ratio; note: % is set by controls: 0 for no effect and ±100 for the full control effect)
# In short: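 Antagonist-mode qHTS: compound titrations added to GRE-bla HeLa cells, then dexamethasone 2 nM final; 18 h, 37 C. CCF4 FRET fluorescence normalized to dexamethasone and DMSO; IC50 from Hill fit.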
# [11] = target: Peroxisome proliferator-activated receptor delta (Homo sapiens) (UniProt Q03181); experiment: qHTS assay for small molecule agonists of peroxisome proliferator-activated receptor delta signaling (AID 588534; calls by dose curve;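 note: 0% = DMSO basal wells and 100% = positive control agonist at 10 µM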)
# Sequence of Peroxisome proliferator-activated receptor delta (Homo sapiens) (Q03181 whole entry, looked up): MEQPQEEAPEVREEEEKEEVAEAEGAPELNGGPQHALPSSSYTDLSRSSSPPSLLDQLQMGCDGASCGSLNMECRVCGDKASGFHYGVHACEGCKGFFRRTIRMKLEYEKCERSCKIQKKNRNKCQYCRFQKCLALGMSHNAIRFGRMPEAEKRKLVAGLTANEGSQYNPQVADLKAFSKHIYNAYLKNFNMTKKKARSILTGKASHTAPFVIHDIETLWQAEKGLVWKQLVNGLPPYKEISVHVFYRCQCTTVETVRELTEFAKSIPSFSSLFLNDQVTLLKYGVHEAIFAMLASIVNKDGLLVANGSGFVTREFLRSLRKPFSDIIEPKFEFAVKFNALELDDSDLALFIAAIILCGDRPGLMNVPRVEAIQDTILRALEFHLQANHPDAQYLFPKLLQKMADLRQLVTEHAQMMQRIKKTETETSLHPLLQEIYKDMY
# In short: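 Agonist-mode qHTS; reporter cells, 5 hrs 37 C pre-incubation; compound titration, 18 hrs 37 C; CCF4 dye, 2 hrs RT; fluorescence read. EC50/efficacy via Hill fit.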
# [12] = qHTS assay for small molecule antagonists of peroxisome proliferator-activated receptor delta signaling (AID 588535); conditions: HEK293T PPARd-UAS-bla, beta-lactamase FRET ratio, 18 h; 460 nm channel;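 note: cells co-treated with a PPAR-delta agonist as stimulator during compound exposure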
# In short: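 Fluorescence from CCF4-loaded GeneBLAzer PPAR-delta-UAS-bla HEK293T cells (2 hrs RT loading) quantified reporter inhibition after an 18 hr, 37 C compound exposure across a titration.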
# [13] = target: Peroxisome proliferator-activated receptor gamma (Homo sapiens) (UniProt P37231); experiment: qHTS assay for small molecule agonists of peroxisome proliferator-activated receptor gamma signaling (AID 588536; active = well fitted curve in the direction sought with a large enough effect in the signal ratio, with a control signal flat, not every such curve was filed as active; the % refers to the signal ratio;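 note: 0% = DMSO basal wells and 100% = rosiglitazone at 2 µM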)
# Sequence of Peroxisome proliferator-activated receptor gamma (Homo sapiens) (P37231 whole entry, looked up): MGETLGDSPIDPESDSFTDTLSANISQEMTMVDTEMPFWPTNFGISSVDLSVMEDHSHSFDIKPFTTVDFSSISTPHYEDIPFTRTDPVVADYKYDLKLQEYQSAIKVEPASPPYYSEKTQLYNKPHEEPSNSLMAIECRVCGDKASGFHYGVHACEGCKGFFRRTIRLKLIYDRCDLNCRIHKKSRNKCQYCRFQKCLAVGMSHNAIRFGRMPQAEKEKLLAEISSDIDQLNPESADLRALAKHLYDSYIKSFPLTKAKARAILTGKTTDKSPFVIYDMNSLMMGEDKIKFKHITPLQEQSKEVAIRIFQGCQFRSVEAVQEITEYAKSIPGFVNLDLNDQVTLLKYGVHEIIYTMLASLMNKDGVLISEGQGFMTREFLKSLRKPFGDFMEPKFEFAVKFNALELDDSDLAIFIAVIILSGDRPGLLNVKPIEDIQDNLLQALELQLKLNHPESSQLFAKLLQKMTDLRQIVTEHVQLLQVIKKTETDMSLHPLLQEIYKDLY
# In short: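 Beta-lactamase reporter read-out: CCF4 fluorescence (ex 405, em 460/530 nm) after 2 h at RT. HEK293 GeneBLAzer cells were treated for 16 h at 37 C. Hill fits gave EC50 and efficacy versus 2 uM rosiglitazone (100%) and DMSO (0%).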
# [14] = target: Vitamin D3 receptor (Homo sapiens) (UniProt P11473); experiment: qHTS assay for small molecule antagonists of vitamin D receptor signaling (AID 588541; calls by dose curve;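 note: receptor activated by calcitriol during compound treatment; % is set by controls: 0 for no effect and ±100 for the full control effect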)
# Sequence of Vitamin D3 receptor (Homo sapiens) (P11473 whole entry, looked up): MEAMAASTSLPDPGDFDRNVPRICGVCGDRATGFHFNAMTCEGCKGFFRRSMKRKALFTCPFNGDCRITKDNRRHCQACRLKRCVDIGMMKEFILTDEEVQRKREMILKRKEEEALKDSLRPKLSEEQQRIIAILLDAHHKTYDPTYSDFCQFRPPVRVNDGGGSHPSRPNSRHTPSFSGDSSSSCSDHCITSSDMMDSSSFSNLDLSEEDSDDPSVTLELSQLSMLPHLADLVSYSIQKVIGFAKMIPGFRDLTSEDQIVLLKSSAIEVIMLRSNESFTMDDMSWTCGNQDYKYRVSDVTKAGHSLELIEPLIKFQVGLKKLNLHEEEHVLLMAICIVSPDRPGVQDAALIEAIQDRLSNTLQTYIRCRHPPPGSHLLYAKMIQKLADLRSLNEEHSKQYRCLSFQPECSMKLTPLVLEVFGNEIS
# In short: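 VDR-UAS-bla HEK293T cells in 2% charcoal-stripped FBS were stimulated with 1-alpha,25-dihydroxyvitamin D3 (3 nM final) plus compound for 16 h at 37 C. The beta-lactamase CCF4 readout was normalized to 50 nM agonist and DMSO, and Hill fits gave IC50.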
# [15] = target: Vitamin D3 receptor (Homo sapiens) (UniProt P11473); experiment: qHTS assay for small molecule agonists of vitamin D receptor signaling (AID 588543; calls by dose curve;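 note: 0% = DMSO basal and 100% = reference agonist control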)
# In short: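 Agonist-mode beta-lactamase reporter: HEK293T VDR-UAS-bla cells in charcoal-stripped 2% FBS, compound series 16 h 37 C, CCF4 2 h RT. EC50 from Hill fit, scaled against DMSO and 50 nM calcitriol control.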
# [16] = qHTS assay for small molecule agonists of retinoid X receptor alpha signaling (AID 588544; calls by dose curve;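 for activation: 0% = DMSO basal wells and 100% = reference agonist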); conditions: HEK293T RXRa-UAS-bla, beta-lactamase reporter, 18 h; 530 nm emission
# [17] = target: Retinoic acid receptor RXR-alpha (Homo sapiens) (UniProt P19793); experiment: as above
# Sequence of Retinoic acid receptor RXR-alpha (Homo sapiens) (P19793 whole entry, looked up): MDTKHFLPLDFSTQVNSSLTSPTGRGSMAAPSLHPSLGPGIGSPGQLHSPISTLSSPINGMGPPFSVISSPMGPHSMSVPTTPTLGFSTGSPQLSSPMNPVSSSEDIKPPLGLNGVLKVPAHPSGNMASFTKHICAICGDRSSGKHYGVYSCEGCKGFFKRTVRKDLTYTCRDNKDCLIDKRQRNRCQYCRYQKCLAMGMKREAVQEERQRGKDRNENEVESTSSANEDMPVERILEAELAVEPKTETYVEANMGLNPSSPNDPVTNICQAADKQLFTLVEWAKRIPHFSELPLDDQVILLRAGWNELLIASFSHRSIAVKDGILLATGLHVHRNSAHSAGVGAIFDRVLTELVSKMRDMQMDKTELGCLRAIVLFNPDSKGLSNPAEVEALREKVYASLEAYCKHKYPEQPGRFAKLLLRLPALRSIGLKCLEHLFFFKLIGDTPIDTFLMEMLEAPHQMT
# [18] = target: Thyroid hormone receptor beta (Homo sapiens) (UniProt P10828); experiment: qHTS assay for small molecule agonists of thyroid hormone receptor beta signaling (AID 588545; calls by dose curve)
# Sequence of Thyroid hormone receptor beta (Homo sapiens) (P10828 whole entry, looked up): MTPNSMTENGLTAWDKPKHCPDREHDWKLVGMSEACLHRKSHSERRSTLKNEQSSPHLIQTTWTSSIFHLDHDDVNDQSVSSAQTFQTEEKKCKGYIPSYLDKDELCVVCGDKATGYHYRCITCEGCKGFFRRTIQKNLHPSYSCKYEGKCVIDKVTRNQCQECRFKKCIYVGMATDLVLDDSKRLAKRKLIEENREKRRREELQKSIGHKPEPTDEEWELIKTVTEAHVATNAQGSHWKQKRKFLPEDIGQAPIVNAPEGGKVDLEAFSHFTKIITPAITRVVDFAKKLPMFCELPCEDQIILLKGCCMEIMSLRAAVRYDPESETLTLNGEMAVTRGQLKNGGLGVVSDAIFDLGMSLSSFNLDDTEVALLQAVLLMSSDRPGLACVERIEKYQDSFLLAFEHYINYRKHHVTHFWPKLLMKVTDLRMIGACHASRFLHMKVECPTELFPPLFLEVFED
# In short: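 In this cell-based screen, titrated compounds act on HEK 293 cells held in medium with 2% charcoal/dextran FBS, NEAA and pyruvate for 18 hrs at 37 C. Responses are expressed relative to T3 (10 nM) as 100% and basal DMSO as 0%.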
# [19] = qHTS assay for small molecule antagonists of retinoid X receptor alpha signaling (AID 588546); conditions: HEK293T RXRa-UAS-bla, beta-lactamase ratio, antagonist mode; measured here: W530 green channel, cytotoxicity proxy;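 note: cells stimulated with 9-cis-retinoic acid as agonist; % is set by controls: 0 for no effect and ±100 for the full control effect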
# In short: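 Beta-lactamase reporter inhibition, read as CCF4 fluorescence ratio (ex 405, em 460/530 nm) after 2 h at RT. HEK293T UAS-bla cells, 2500/well, were stimulated with 9-cis-RA at 500 or 100 nM final alongside test compound for 18 h at 37 C.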
# [20] = target: Thyroid hormone receptor beta (Homo sapiens) (UniProt P10828); experiment: qHTS assay for small molecule antagonists of thyroid hormone receptor beta signaling (AID 588547; active = well fitted inhibition curve with a large enough effect in the signal ratio, with a control signal flat, not every such curve was filed as active; the % refers to the signal ratio); conditions: TR-UAS-bla HEK293, beta-lactamase ratio, antagonist mode, 18 h
# In short: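 TR-UAS-bla GripTite HEK293 cells in 2% charcoal/dextran FBS medium; compounds 0.59 nM to 92 uM with T3 at 0.4nM final, 18 h at 37 C. Beta-lactamase read by CCF4 fluorescence (460/530 nm); Hill fits gave IC50 and efficacy.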
# [21] = qHTS assay for small molecule agonists of the antioxidant response element (ARE) signaling pathway (AID 651741; active = well fitted activation curve with a large enough effect in the signal ratio; the % refers to the signal ratio; note: % of control where 0% means no effect)
# In short: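 Stably integrated ARE-beta-lactamase reporter HepG2 cells; 16 h compound incubation, 37 C; LiveBLAzer FRET substrate 2 h at room temperature; fluorescence intensity.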
# [22] = qHTS assay for small molecule activators of the nuclear factor-kappa B (NF-kB) signaling pathway (AID 651749; active = well fitted activation curve with a large enough effect in the signal ratio; the % refers to the signal ratio; note: % of control where 0% means no effect); conditions: NF-kB-bla ME-180 cells, beta-lactamase FRET ratio, 16 h; activation: stronger effect = higher value
# In short: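 In this qHTS format, compounds acting as activators increase NF-kB-driven beta-lactamase in ME-180 cells, measured as disrupted FRET after 16 hr exposure at 37C and 5% CO2.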
# [23] = qHTS assay for environmental chemicals that activate the Aryl hydrocarbon Receptor (AhR) signaling pathway (AID 651777); conditions: 1A2-DRE human hepatoma cells, luciferase, 24 h; activation: stronger effect = higher value; note: % of control where 0% means no effect; nearly all actives have a fitted effect of over 15% in size
# In short: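 Stable CYP1A2 promoter/DRE-luciferase human hepatoma line treated 24 hr; One-Glo luminescence, 30 min RT.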
# [24] = qHTS assay for small molecule agonists of the antioxidant response element (ARE) signaling pathway measured by Nrf2-dependant transcriptional activity (AID 720636; active = well fitted curve in the direction sought with a large enough effect in the repeat runs; an effect the other way counts as inactive or inconclusive;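 note: HepG2 cells with an ARE-driven luciferase reporter; % of control where 0% means no effect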)
# In short: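 Reporter gene assay, HepG2 ARE-luc: 16 hr compound, 37 C, 5% CO2; read-out luciferase luminescence.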
# [25] = qHTS assay for small molecule agonists of the antioxidant response element (ARE) signaling pathway measured by Nrf2-dependant transcriptional activity - cell viability counter screen (AID 720653; active = well fitted curve in the direction sought with a large enough effect in the repeat runs; an effect the other way counts as inactive or inconclusive; note: % is set by controls: 0 for no effect and ±100 for the full control effect); conditions: ARE-bla HepG2 viability, CellTiter-Glo ATP luminescence, 16 h; stronger effect = lower value
# In short: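 ARE-bla HepG2 cells treated with compounds for 16 h at 37C; this counter screen measures viability as intracellular ATP by CellTiter-Glo luminescence after 30 min at room temperature.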
# [26] = qHTS assay for cell viability of HEK293 cells (AID 743288); conditions: ATP luminescence (CellTiter-Glo), 18 h; max response: stronger effect = lower value; note: % is set by controls: 0 for no effect and ±100 for the full control effect; nearly all actives have a fitted effect of over 50% in size
# In short: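 Readout is luciferase-coupled ATP content (CellTiter-Glo luminescence, 30 min room temperature) as a measure of metabolically competent cells. Parental HEK293 cells were plated 5 h or more before compound addition, then treated 18 h at 37 C.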
# [27] = target: Nuclear receptor subfamily 1 group I member 2 (Rattus norvegicus) (UniProt Q9R1A7); experiment: qHTS assay for small molecule activators of the rat pregnane X receptor (rPXR) signaling pathway (AID 651751; call rule not given here; note: 0% is about no effect); conditions: rPXR reporter cells, luciferase (One-Glo), 24 h
# [28] = qHTS assay for small molecule activators of the human pregnane X receptor (PXR) signaling pathway (AID 720659; call rule not given here; note: 0% is about no effect)
# [29] = measured here: cell count channel max response
# [30] = measured here: lipid channel max response
structure (smiles),measurement,setting,value
C=C1C([C@@]2(C)C(OC(C)=O)CC(=O)O[C@@](C)(COC(C)=O)C2CC(=O)OC)C(OC=O)C(OC(=O)C(OC(C)=O)C(C)CC)[C@]2(C)C(c3ccoc3)CC(=O)C12O (stereo partly specified),Potency,[1],12.6 µM (active)
same,Potency,[2],inactive
same,Potency,[3],inactive
same,Potency,[4],inactive
same,"activity change, negative = inhibition",[5],-5.86% (inactive)
same,max response,[5]; [29],19%
same,max response,[5]; [30],13.8%
CNC(C)[C@H](O)c1ccccc1 (stereo partly specified),Potency,[3],inactive
same,"activity change, negative = inhibition",[5],9.2% (inactive)
same,max response,[5]; [29],21.5%
same,max response,[5]; [30],37.3%
same,Potency,[6],inactive
CC(=O)OC1CC(OC(C)=O)[C@]2(C)C(CC(OC(C)=O)[C@]3(C)C2CC[C@@]2(C)C(c4ccoc4)C(=O)C4O[C@]432)C1(C)C (stereo partly specified),Potency,[1],3.98 µM (active)
same,Potency,[2],inactive
same,Potency,[3],inactive
same,"activity change, negative = inhibition",[5],-15.3% (inactive)
same,max response,[5]; [29],-13.1%
same,max response,[5]; [30],-24.4%
CNC(=O)Oc1ccccc1OC(C)C,Potency,[1],inactive
same,Potency,[3],inactive
same,Potency,[4],inactive
same,"activity change, negative = inhibition",[5],5.74% (inactive)
same,max response,[5]; [29],11.3%
same,max response,[5]; [30],18.3%
same,Potency,[7],inactive
same,Potency,[8],inactive
same,activation,[9],-7.67% (inactive)
same,Potency,[10],inactive
same,outcome,[11],inactive
same,max response,[12],17.8%
same,outcome,[13],inactive
same,outcome,[14],inactive
same,outcome,[15],inactive
same,max response,[16],-0.248%
same,Potency,[17],inactive
same,outcome,[18],inactive
same,max response,[19],-6.53%
same,activity change % (negative = inhibition),[20],16.1% (inactive)
same,Potency,[21],inactive
same,activation,[22],-2.6% (inactive)
same,activation,[23],-1.13% (inactive)
same,outcome,[24],inactive
same,max response,[25],-4.9% (inactive)
same,max response,[26],-6.22% (inactive)
same,max response,[27],-0.132% (inactive)
same,outcome,[28],inactive
